Compound activity: PubChem BioAssay, National Center for Advancing Translational Sciences (NCATS)
Shown are actives, neighbours in structure and some others; about 8.7% of the full set was active somewhere.
VACV mCherry inh – inhibitors of vaccinia virus infection (mCherry reporter signal). Vaccinia virus mCherry reporter infection, fluorescence. Potency, µM (highest dose often 36.5 µM), inactives show at the highest dose activity change, negative = inhibition, actives largely listed as inhibitors. actives 0.63% (n = 310,000). AID 720579; calls by dose curve; tested in A549 cells; note: nearly all actives have a fitted effect of over 35% in size
Pf growth 48h – inhibits P. falciparum growth in the first generation, 48 h; P. falciparum luciferase growth in erythrocytes, 48 h; Potency, µM (series often up to 28.7 µM), for inactives: at the top dose activity change, negative = inhibition, usual class: inhibitors; actives 5.9% (n = 310,000); AID 504832
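Parasite viability was followed by luminescence of a genomically integrated firefly luciferase. Cultures held 0.1% parasitemia at 2% hematocrit (final), incubated under 5% CO2 at 37 C.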
AMA1-RON2 inh – inhibitors of Plasmodium falciparum AMA1-RON2 interaction. AlphaScreen AMA1-biotinylated RON2 peptide binding. Potency, µM (top dose mostly 58.2 µM), without a hit: at the top dose activity change, negative = inhibition, most hits filed as inhibitors. actives 0.2% (n = 360,000);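 note: 0% = vehicle wells and -100% = peptide control; nearly all actives have a fitted effect of over 45% in size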
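AMA1 (3D7) with his tag at 25 nM final met compounds first, then biotinylated RON2 peptide at 25 nM; detection used donor plus acceptor beads, 10 µg/mL apiece, read by AlphaScreen after 30 min at room temperature.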
Vaccinia Venus – inhibitors of vaccinia virus (Venus reporter); actives 0.46% (n = 330,000); Potency, µM (highest dose often 36.5 µM), for the others: at the highest dose activity change, negative = inhibition, hits mostly inhibitors; AID 720580; Vaccinia virus Venus reporter expression, fluorescence; calls by dose curve; tested in A549 cells; note: nearly all actives have a fitted effect of over 30% in size
Pf growth 96h – inhibits malaria parasite growth, 96 h; P. falciparum luciferase reporter growth, 96 h; Potency, µM (series often up to 28.7 µM), for the others: at the highest dose activity change, negative = inhibition, usual class: inhibitors; actives 6.9% (n = 320,000)
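Erythrocytes infected with luciferase-expressing P. falciparum were dispensed at 2% hematocrit and 0.05% parasitemia (final), then incubated with compounds 96 hours at 37 C in 5% CO2. Luminescence after detection reagent addition reported growth.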
* marks the source's active call; other numbers are inactive results; i = inactive; ? = inconclusive; . = no result given; [ ] = dose if it differs, or a comment. Unless noted, calls come from the whole dose curve; as a rule, active = well fitted curve in the direction sought with a large enough effect; inconclusive = small, poorly fitted or top-dose-only effect, or another doubt; inactive = no such curve, though single readings can be large; an effect the other way counts as inactive or inconclusive. Unless noted, % is set by controls: 0 for no effect and ±100 for the full control effect; potency is the fitted concentration of half-maximal effect.

SMILES | VACV mCherry inh | Pf growth 48h | AMA1-RON2 inh | Vaccinia Venus | Pf growth 96h
O=C(NCc1n[nH]c(=S)n1-c1ccc(Cl)c(Cl)c1)c1ccco1 | -1% | ? | 31% | -15% | 15µM*
COc1ccc(OC2C(=O)N(Cc3ccc4c(c3)OCO4)C2c2sccc2C)cc1 (stereo not given) | -7% | ? | -2% | -10% | 4.1µM*
Cc1cc[n+](Cc2ccccc2)cc1 | -17% | 3.7µM* | 2% | -16% | 9.3µM*
CN(C)C(=O)COC(=O)c1ccccc1OCC(=O)Nc1ccc(Br)cc1 | -7% | . | . | -4% | .
COc1ccccc1-c1nc2ccccc2nc1-c1ccccc1 | . | ? | 1% | . | 16%
COc1ccc(N2CCN(C(=O)c3ccc(CS(=O)(=O)c4ccccc4C)o3)CC2)cc1 | -12% | 13% | -1% | 2% | 10µM*
CCn1c(=N)n(CC(=O)c2ccc(Cl)c(Cl)c2)c2ccccc21 | ? | ? | 11% | -9% | 29%
NC(=O)C1CCN(c2nc(-c3ccccc3)nc3c2oc2ccccc23)CC1 | -3% | 31% | 14% | -11% | 1.5µM*
Cc1csc[n+]1CC(=O)c1ccc(I)cc1 | -14% | . | . | -17% | .
CC(C)CNc1nc(N)c([N+](=O)[O-])c(N2CCCCCC2)n1 | ? | ? | -17% | ? | 10µM*
CCc1cccc(CC)c1NC(=O)CCS(=O)(=O)c1ccc(Br)s1 | -16% | . | . | 3% | .
CNC(=O)C1CCC(Cn2c(=O)c3sccc3n(CC(=O)N3CCCC3)c2=O)CC1 (stereo not given) | 2% | . | . | -3% | .
O=C(NN1C(=O)/C(=C/C=C/c2ccccc2)SC1=S)c1ccncc1 | i | 23% | 3% | 19% | 0%
Cc1sc2ccc3sccc3c2[n+]1C | i | -4% | 9% | -5% | 15µM*
COc1cc(C(C)=O)ccc1OCC(=O)Nc1cc(Cl)ccc1-n1cncn1 | -12% | -1% | 16% | -5% | -24%
CCOc1ccc(CNC(=O)C2=Cc3cccc(OC)c3OC2)cc1 | 0% | . | . | -5% | .
COc1ccc(NC(=O)CC2C(=O)N(c3ccc(OC)cc3)C(=O)N2CCC2=CCCCC2)cc1 (stereo not given) | -12% | . | . | -13% | .
Cc1ccccc1NC(=O)C1Cc2ccccc2CN1C(=O)OCc1ccccc1 (stereo not given) | -23% | -23% | -6% | -20% | 13µM*
COc1cccc2c1cc1c(=O)n(CC(=O)O)nc(C)n12 | -5% | . | . | -11% | .
C#CCOc1c(Br)cc(C2C(C(=O)OC)=C(C)NC3=C2C(=O)c2ccccc23)cc1OCC (stereo not given) | -27% | . | . | -11% | .
O=S(=O)(Nc1ccc(N=Nc2ccccc2)cc1)c1ccccc1 | -27% | 36% | -19% | -19% | -9%
CC1CN(CCOc2cccc(Oc3ccccc3)c2)CC(C)O1 (stereo not given) | . | 31% | 25µM* | . | ?
N=c1n(CCN2CCCCC2)c2ccccc2n1CC(O)COc1ccccc1 (stereo not given) | -9% | ? | -2% | -22% | 50%
Cc1ccc(SC2=C(N(C)C)C(=O)c3ccccc3C2=O)cc1 | -11% | . | 8.9µM* | 1% | .
Cc1ccc2c(c1)C(c1ccc(F)cc1)N(C(=O)c1cccc(C(F)(F)F)c1)CC(=O)N2 (stereo not given) | -12% | . | . | -11% | .
SMILES | VACV mCherry inh | Pf growth 48h | AMA1-RON2 inh | Vaccinia Venus | Pf growth 96h
C[C@@H](C(=O)Nc1nc(-c2ccccn2)cs1)N1C(=O)C2CCCCC2C1=O (stereo not given in full) | . | . | ? | 2% | 12µM*
NC(N)=N/N=C/c1ccc(OCc2ccccc2)cc1 | -10% | 1.5µM* | 4% | -26% | 1.5µM*
NC(=S)NN=Cc1nccc2c(C(F)(F)C(F)(F)C(F)(F)F)cccc12 | 0.32µM* | . | 125% | 1µM* | .
COc1ccccc1OCC(O)Cn1c(=N)n(CCN2CCCCC2)c2ccccc21 (stereo not given) | . | 3.3µM* | 1% | . | -22%
CCC(C)(C)NC(=O)C(c1ccco1)N(C(=O)Cn1nnc2ccccc21)c1ccc2c(c1)OCO2 (stereo not given) | i | ? | -2% | -18% | 7.4µM*
O=C(CN1C(=O)/C(=C\c2ccccc2Br)Oc2ccccc21)NCCCN1CCOCC1 | . | -4% | -1% | . | 2.3µM*
O=S(=O)(CCSc1nc2ccccc2o1)c1nc2ccccc2s1 | -12% | 13µM* | 4% | -23% | ?
Cc1nn(C)c(C)c1/C=N/N=C1\CCC2C3CCc4cc(O)ccc4C3CCC12C (stereo not given) | . | 2.9µM* | -10% | 2% | .
NC(Cc1ccc(F)cc1)c1csc(Nc2cnccn2)n1 (stereo not given) | 10µM* | . | 90% | 11µM* | .
COc1ccc2c(CC(=O)Nc3ccc(C)cc3)coc2c1 | i | . | . | -6% | .
Cc1nn(CCCC(=O)Nc2cccc(F)c2)c(=O)c2c1sc1ccccc12 | -9% | . | . | -9% | .
CCOC(=O)C1(Cc2cccc(OC)c2)CCCN(Cc2nccn2CC)C1 (stereo not given) | i | ? | -8% | -18% | 12µM*
CN(C)CCn1c(=N)n(CC(O)c2ccc(Cl)c(Cl)c2)c2ccccc21 (stereo not given) | . | 0.74µM* | 2% | . | 1%
Nc1c(C(=O)NCc2ccco2)c2nc3ccccc3nc2n1Cc1ccc(F)cc1 | i | 1.9µM* | 43% | -5% | ?
CCOc1ccc(NC(=O)Cn2c(C)cc3ccccc3c2=O)cc1 | -6% | . | . | -1% | .
COc1ccc(C2C(=O)N(CCc3ccccc3)CC(=O)N2C2CCCCC2)cc1 (stereo not given) | . | . | 3% | . | 5.2µM*
Cc1c(C(=O)N2CCC(Cc3ccccc3)CC2)cccc1[N+](=O)[O-] | -21% | 14% | -10% | -21% | 103%
CCn1c(C)c(C)c2cc(C(=O)NCc3cccc(C)c3)ccc21 | -20% | . | . | -15% | .
C#CCOCCOCCOCCNc1nc(N2CCOCC2)nc(N2CCN(C(=O)[C@H](Cc3cc4ccccc4[nH]3)n3cc([C@@H](N)C(C)CC)nn3)CC2)n1 (stereo not given in full) | 6% | ? | -2% | -12% | 2.9µM*
Cc1ncc2c(c1CNC(=O)c1ccc3c(c1)OCO3)CCN(C(=O)C1Cc3ccccc3O1)C2 (stereo not given) | -2% | . | . | 13% | .
Cc1onc(-c2c(F)cccc2Cl)c1C(=O)OCC(=O)NC(c1ccccc1)c1ccccc1 | . | 12µM* | -1% | . | .
Cn1c(N)c(C(=O)COC(=O)c2ccc(Cl)c(S(=O)(=O)N3CCCC3)c2)c(=O)n(C)c1=O | . | 8.3µM* | -1% | . | ?
